Data reported in PubChem BioAssay.
“And” between values parts separate entries of the source, which are not always exact repeats. Equal values may be shown once. The source made the active and inactive calls.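 Rule for the calls, unless noted: active = inhibition at or above 50% relative to wild type and mutant plate controls; inactive = inhibition below 50%.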

Key:
[1] = inhibitors of TNFa-induced NFkB p65 translocation, primary screen, imaging, HUVEC, MLSMR starter and 10KST1 sets (AID 438;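 active = inhibition above 20% together with a positive visual image hit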;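 note: compound added about 3h40 before a 20 min TNFalpha stimulation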;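 for inhibition: signal is the nuclear over cytoplasmic p65 intensity ratio per well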); conditions: HUVEC TNFa-induced p65 nuclear translocation; cell count: measured here: nuclei count (cytotoxicity indicator), at 2.08 µM; inhibition: at 2 µM, stronger effect = higher value, 0% TNFa-plus-vehicle, 100% no-TNFa wells
[2] = inhibitors of mutant huntingtin aggregation, primary screen, imaging, exon1htt(103Q)mCFP cells, high-content imaging (AID 483;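 active = visual image review flags a hit and inhibition of aggregation exceeds 20%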;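 note: compound exposure lasted 3 days before fixation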;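 for nuclei count: percent of the per-plate median nuclei count of sample wells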); conditions: exon1htt(103Q)mCFP cell line, aggregate imaging, at 2 µM; inhibition of aggregation: stronger effect = higher value; nuclei count: measured here: cell count, toxicity
[3] = inhibitors of E-selectin induction by TNFa, primary screen, imaging, HUVEC, immunofluorescence, MLSMR starter and 10KST1 sets (AID 487;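 active = visually confirmed hit in the image check and inhibition above 20%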;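 for inhibition: signal is fraction of cell area covered by stained E-selectin grains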;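 for nuclei count: 100% = median nuclei count of all wells on the same plate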); conditions: HUVEC TNFalpha-induced E-selectin immunofluorescence imaging, at 2 µM; inhibition: stronger effect = higher value; nuclei count: measured here: cell number, toxicity
[4] = DUSP6 inhibitors restoring Erk phosphorylation by chemical complementation, primary imaging in DUSP6-transfected HeLa (AID 609;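 active = compounds giving at least 50% inhibition in the cell-based MKP-3 phosphatase rescue imaging test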;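 for inhibition: phospho-Erk level distribution per well compared with pooled transfected vehicle control wells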); conditions: HeLa MKP-3 transfected, phospho-Erk imaging KS statistic, at 10 µM, cells stimulated with TPA for 15 min
[5] = target: Dual specificity protein phosphatase 6 (Homo sapiens) (UniProt Q16828); test: as above; conditions: HeLa MKP-3 transfected, phospho-Erk imaging KS statistic; at 10 µM; stronger effect = higher value; cells stimulated with TPA for 15 min
[6] = target: Voltage-gated potassium channel subunit beta-2 (Rattus norvegicus) (UniProt P62483); test: KvBeta enzyme negative modulators, primary screen, biochemical, NADPH fluorescence (AID 622;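 active = fluorescence slope higher than the sample average by over 3 SD, cut at about -0.22 in these data, passing the limit was not always enough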;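 note: slope of raw intensity against log time taken from 70 to 1610 s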); conditions: recombinant KvBeta, 4-cyanobenzaldehyde reduction, at 10 µM, stronger effect = higher value
[7] = target: Voltage-gated potassium channel subunit beta-2 (Rattus norvegicus) (UniProt P62483); test: KvBeta positive modulators, primary screen, biochemical, NADPH fluorescence (AID 623;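 active = NADPH fluorescence slope more negative than the mean of all samples by about 3 SD, 99.7% confidence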;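 note: fluorescence intensity change per second fitted from 20 to 320 s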); conditions: Recombinant KvBeta, NADPH fluorescence decrease slope, 10 min; at 10 µM; stronger effect = lower value
[8] = target: Alpha-2C adrenergic receptor (Homo sapiens) (UniProt P18825); test: modulators of alpha2C/GIRK thallium flux, primary screen, cell-based, HEK293 alpha2C/GIRK1/2 (AID 624;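 active = fluorescence slope after compound addition differing from the mean of all screened samples at 99.7% confidence, in either direction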;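 note: slope of fluorescence ratio to pre-addition baseline per second over 15 to 24 s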); conditions: thallium flux BTC fluorescence, at 10 µM, actives lie on both sides
[9] = inhibitors of larval lipid processing in zebrafish, primary screen, whole organism, PED6 fluorescence, gall bladder and intestine (AID 686;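 active = a full or partial loss of lipid-probe fluorescence in the fish gall bladder, intestine or both, judged by eye; inactive = no fluorescence loss, or compound toxic to the fish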;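 note: larvae 5 to 7 days old with five fish per well; signal comes from phospholipase A2 cleavage of quenched PED6 carried via bile; overnight exposure to compound and PED6 before scoring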); conditions: Zebrafish larvae PED6 lipid processing, fluorescence scoring; screened at 20 µM (by protocol)
[10] = inhibitors of Chlamydomonas gravitaxis, primary screen, whole organism, Chlamydomonas reinhardtii, WT vs cilia-less mutant, absorbance, 96-well (AID 463189); conditions: OD600 absorbance, 2 days, at 10 µM, stronger effect = higher value;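 note: 0% = wild type cc124 cells in DMSO and 100% = ciliumless bld1 mutant cells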
[11] = inhibitors of Sendai virus-induced IRF3 signaling, primary screen, TLR/RLR signaling modifier project, cell-based, Sendai virus stimulus, luciferase, 10K MLSCN set (AID 602276;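 active = inhibition at or above 50% at 10 µM; inactive = inhibition below 50%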;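 note: firefly luciferase from ISG56 promoter only with Renilla not read in this screen; 0% = Sendai virus plus DMSO and 100% = medium plus DMSO without virus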); conditions: HEK293 RL24 IRF3 luciferase reporter, at 10 µM, stronger effect = higher value
[12] = inhibitors of poly I:C-induced TLR3 signaling, primary screen, cell-based, poly I:C stimulus, luciferase, 10K MLSCN set (AID 602277;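 active = inhibition of the reporter signal at or above 50%; inactive = inhibition below 50%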); conditions: HEK293-TLR3 RL24 IRF3 luciferase reporter, at 10 µM, stronger effect = higher value
[13] = measured here: cell density z-score
[14] = measured here: nuclear c-Myc green intensity z-score
[15] = measured here: nuclear pErk red intensity z-score, stronger effect = higher value

Alpha-2C adrenergic receptor (Homo sapiens), sequence (P18825 whole entry, looked up): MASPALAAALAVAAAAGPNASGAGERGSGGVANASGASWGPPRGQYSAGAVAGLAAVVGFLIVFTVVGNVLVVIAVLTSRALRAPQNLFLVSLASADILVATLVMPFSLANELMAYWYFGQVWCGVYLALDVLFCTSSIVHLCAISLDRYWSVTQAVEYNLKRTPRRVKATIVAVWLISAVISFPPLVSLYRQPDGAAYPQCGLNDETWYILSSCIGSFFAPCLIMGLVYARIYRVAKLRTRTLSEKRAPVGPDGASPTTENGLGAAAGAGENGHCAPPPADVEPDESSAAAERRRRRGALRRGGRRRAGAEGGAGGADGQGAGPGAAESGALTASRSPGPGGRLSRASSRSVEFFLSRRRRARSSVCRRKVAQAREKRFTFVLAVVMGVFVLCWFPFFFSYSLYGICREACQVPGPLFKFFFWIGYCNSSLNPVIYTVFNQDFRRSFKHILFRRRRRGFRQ
Dual specificity protein phosphatase 6 (Homo sapiens), sequence (Q16828 whole entry, looked up): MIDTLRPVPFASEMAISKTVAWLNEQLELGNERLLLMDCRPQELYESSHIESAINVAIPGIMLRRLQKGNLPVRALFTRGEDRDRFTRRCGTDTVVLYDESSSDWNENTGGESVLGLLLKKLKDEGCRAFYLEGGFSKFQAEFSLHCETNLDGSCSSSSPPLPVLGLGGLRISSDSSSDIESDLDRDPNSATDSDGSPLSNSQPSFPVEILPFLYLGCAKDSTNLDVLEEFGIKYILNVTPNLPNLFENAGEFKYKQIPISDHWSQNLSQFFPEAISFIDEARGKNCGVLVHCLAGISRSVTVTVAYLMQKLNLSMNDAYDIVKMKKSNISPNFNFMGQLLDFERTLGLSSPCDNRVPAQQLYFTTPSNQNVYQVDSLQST
Voltage-gated potassium channel subunit beta-2 (Rattus norvegicus), sequence (P62483 whole entry, looked up): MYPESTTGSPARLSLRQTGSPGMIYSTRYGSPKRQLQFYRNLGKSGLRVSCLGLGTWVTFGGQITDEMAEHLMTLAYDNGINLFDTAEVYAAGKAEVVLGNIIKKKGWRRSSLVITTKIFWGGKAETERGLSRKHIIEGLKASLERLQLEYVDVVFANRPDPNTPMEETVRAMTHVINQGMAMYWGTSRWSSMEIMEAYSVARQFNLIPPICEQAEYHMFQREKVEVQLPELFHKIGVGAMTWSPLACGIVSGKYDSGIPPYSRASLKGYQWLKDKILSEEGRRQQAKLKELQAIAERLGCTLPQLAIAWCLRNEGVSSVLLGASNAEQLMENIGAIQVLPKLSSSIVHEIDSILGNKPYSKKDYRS

Row | Structure (SMILES) | cell count [1] | inhibition [1] | inhibition of aggregation [2] | nuclei count [2] [%] | inhibition [3] | nuclei count [3] [%] | z-score [4, 13] | z-score [4, 14] | z-score [4, 15] | inhibition [5] | fluorescence slope [6] | NADPH fluorescence slope [7] | slope [8] | outcome [9] | inhibition [10] | inhibition [11] | inhibition [12]
1 | CCN(CC)c1ncc(C)c(=O)[nH]1 | 410 | -19.3% (inactive) | -26.9% (inactive) | 121 | -44.9% (inactive) | 111 | 0.304 | -0.433 | -0.0626 | -2.69% (inactive) | -0.541 (inactive) | -8.2e-05 (inactive) | 0.00493 (inactive) | inactive | 31.2% (inactive) | 22.3% (inactive) | 22% (inactive)
2 | CCC(=O)Oc1ccc(/C(CC)=C(\CC)c2ccc(OC(=O)CC)cc2)cc1 | 550 | -4.1% (inactive) | 3.5% (inactive) | 97.5 | -13.5% (inactive) | 127 | -0.723 | 0.714 | 1.03 | 3.45% (inactive) | -0.443 (inactive) | -5.7e-05 (inactive) | 0.00761 (inactive) | inactive | 9.5% (inactive) | 11.1% (inactive) | 42.9% (inactive)
3 | N=c1nc(N2CCCCC2)cc(N)n1O | 660 | 0.9% (inactive) | -1.2% (inactive) | 114 | -58.5% (inactive) | 138 | -0.689 | -0.0187 | 0.315 | 25.7% (inactive) | -0.46 (inactive) | -6e-05 (inactive) | 0.00444 (inactive) | inactive | 1.56% (inactive) and -3.08% (inactive) | 9.96% (inactive) | 34.6% (inactive)
4 | CCOC(=O)C1CCN(c2nc3ccccc3nc2C(C#N)C(=O)OCCOC)CC1 (stereo not given) | 436 | -5.7% (inactive) | 12.8% (inactive) | 81 | -67.9% (inactive) | 120 | 0.586 | 0.396 | 0.0352 | -11.5% (inactive) | -0.529 (inactive) | 2.1e-06 (inactive) | 0.00561 (inactive) | inactive | -22.9% (inactive) | 13.3% (inactive) | 3.22% (inactive)
5 | O=C1NC(c2cccs2)Nc2ccccc21 (stereo not given) | 600 | -16.1% (inactive) | 14.1% (inactive) | 130 | -3.3% (inactive) | 140 | -1.25 | -1.7 | 1.79 | 1.12% (inactive) | -0.292 (inactive) | -3.3e-05 (inactive) | 0.00756 (inactive) | inactive | 15.5% (inactive) | -3% (inactive) | 0.34% (inactive)
6 | COc1ccc(C(=O)Nc2cccnc2)cc1C(=O)Nc1cccnc1 | 654 | 4.4% (inactive) | -4.7% (inactive) | 101 | -4.7% (inactive) | 72.8 | 0.737 | -0.175 | -0.517 | 23.4% (inactive) | -0.448 (inactive) | -4.6e-05 (inactive) | 0.00454 (inactive) | inactive | -3.27% (inactive) | 11.5% (inactive) | 36% (inactive)
7 | Oc1ccc(/C=C/c2cc(O)cc(O)c2)cc1 | 597 | 2.2% (inactive) | 6% (inactive) | 98.6 | -78% (inactive) | 118 | -1.5 | -0.867 | 1.21 | 14.6% (inactive) | -0.411 (inactive) | -0.000101 (inactive) | 0.00434 (inactive) | inactive | 3.52% (inactive) and 10.8% (inactive) | -39.2% (inactive) | -231% (inactive)
8 | CCCCN(CCCC)CCCOC(=O)c1ccc(N)cc1 | 680 | -1.8% (inactive) | 7.7% (inactive) | 97.6 | -60.2% (inactive) | 130 | -0.857 | -0.989 | 0.993 | -4.44% (inactive) | -0.511 (inactive) | -5.7e-05 (inactive) | 0.00529 (inactive) | inactive | 12.6% (inactive) | -12.8% (inactive) | 56.3% (active)
9 | Cn1nnnc1SCC1=C(C(=O)O)N2C(=O)[C@@H](NC(=O)[C@H](O)c3ccccc3)[C@H]2SC1 | 634 | -4% (inactive) | -4.8% (inactive) | 106 | -44% (inactive) | 107 | 1.21 | 1.9 | -1.92 | 11.3% (inactive) | -0.45 (inactive) | -5.3e-05 (inactive) | 0.00577 (inactive) | inactive | 22.9% (inactive) | 10.3% (inactive) | 42% (inactive)
10 | Nc1ccc(S(=O)(=O)Nc2ccccn2)cc1 | 684 | 5.6% (inactive) | 15.6% (inactive) | 101 | -123% (inactive) | 131 | -1.05 | -1.54 | 0.683 | 12.4% (inactive) | -0.459 (inactive) | -4.9e-05 (inactive) | 0.00448 (inactive) | inactive | 4.41% (inactive) | 12.4% (inactive) | 42.5% (inactive)
